PGC1a acetyl inh: inhibitors of PGC1a acetylation signal, primary screen, cell-based, U2OS, AlphaScreen, inhibitor mode; 0.17% of 350,000 active; inhibition, % at 15.6 µM; AID 651687, 2012; AlphaScreen anti-acetyl-lysine; with virally co-expressed GCN5 acetyltransferase;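 active = every replicate shows inhibition of at least 40%; inconclusive = mean inhibition at least 40% but some replicate below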;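 also: 0% = neutral control wells and 100% = positive control wells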
PAX8 reporter: inhibitors of PAX8-driven TPO luciferase reporter, primary screen, RMG-I cells, single concentration; SteadyGlo, 24 h; inhibition, % at 12.6 µM; 1.2% of 360,000 active; AID 652154, 2013;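 active = mean replicate inhibition at least 60% with every replicate also reaching 60%; inconclusive = only one of the two criteria is met; inactive = mean below 60% and not all replicates reaching 60%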;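 also: luciferase light reporting Pax8 driven TPO promoter activity; plate controls were median of neutral control wells for no effect and mitoxantrone controls for full effect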
SIRT5 block: SIRT5 desuccinylase inhibitors, primary screen, biochemical, fluorescence imaging, single point, set 5. 1.1% of 330,000 active. inhibition, % at 15 µM. Purified SirT5, succinyl-peptide AMC, trypsin-coupled fluorescence; in the data active = inhibition above about 15%; inconclusive = no clear call, values can overlap the other calls
Target sequence (Q9NXA8 whole entry, looked up): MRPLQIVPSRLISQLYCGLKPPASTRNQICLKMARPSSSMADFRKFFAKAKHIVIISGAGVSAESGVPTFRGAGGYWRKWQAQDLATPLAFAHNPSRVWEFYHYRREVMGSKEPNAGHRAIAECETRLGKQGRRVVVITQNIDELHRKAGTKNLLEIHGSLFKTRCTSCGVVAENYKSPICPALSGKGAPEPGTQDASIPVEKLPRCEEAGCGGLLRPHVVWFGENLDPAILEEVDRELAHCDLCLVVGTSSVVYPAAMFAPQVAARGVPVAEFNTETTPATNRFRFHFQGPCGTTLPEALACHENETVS
LGR2 antag: inhibitors of bursicon-induced LGR2 CRE-luciferase signal, primary screen, cell-based, HEK293, CRE-luciferase reporter, bursicon stimulation | inhibition, % at 9.99 µM | bursicon-stimulated, 4 h | AID 720647, 2013 | 0.35% of 380,000 active;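 active = drop in luminescence signal, shown as inhibition above about 50% in the replicate tests, limit read from the data, passing the limit was not always enough; inconclusive = probably only some replicates passing the limit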;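 also: agonist challenge used bursicon conditioned medium at about half maximal strength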
EWS-Fli inh: EWS/Fli-driven NR0B1 reporter inhibitors, primary screen, A673 cells, NR0B1 luciferase, luminescence, MLPCN library | viability-normalised | inhibition, % at 12.6 µM | 0.67% of 350,000 active | AID 651661, 2012;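 active = mean inhibition of at least 50% after viability correction, with every replicate also passing that limit; inconclusive = mean reaches 50% but only one of two replicates passes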;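 also: firefly luciferase signal divided by Alamar Blue viability fluorescence both relative to DMSO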
Ecoli rRNA inh: reduced GFP signal of wild-type E. coli, primary screen, bacterial rRNA inhibitor project, GFP/RFP fluorescence, OD600, single point; E. coli WT GFP vs humanized-ribosome RFP mutants, 24 h; stronger effect = lower value; DMSO median 0, no signal -100; GFP signal change (wild-type ribosome), % (test concentration not listed); 1.6% of 350,000 active; AID 720706, 2013;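 active = significant combined selectivity score with lowered wild-type GFP, culture density cut under 30%, mutant RFP and density less affected; inactive = any of these conditions unmet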
* = called active by the depositor; ? = inconclusive; . = not tested or not shown. Shown are actives, neighbours in structure and some others; about 3.4% of the full set was active somewhere.

SMILES	PGC1a acetyl inh	PAX8 reporter	SIRT5 block	LGR2 antag	EWS-Fli inh	Ecoli rRNA inh
Cc1ccc(OCCSC2=NN2c2cc(C)nc(N)n2)cc1	.	10	21*	-19	0	-16
C[C@H]1CCC/C=C/[C@@H]2C[C@H](O)C[C@H]2[C@@H](O)/C=C/C(=O)O1	?	119*	.	28	73*	9
CCCN1[C@@H]2Cn3c(ccc(-c4ccc(F)cc4)c3=O)[C@H]1[C@@H](C(=O)OC)[C@@H]2CO	-8	4	-4	-10	-3	3
O=C(Cc1cccnc1)N1CCCCN2[C@H](CO)[C@H](c3ccc(C#CC4CC4)cc3)[C@@H]2C1	5	8	0	.	-6	.
COc1ccc(NC2(C#N)CCCCC2)cc1	.	6	.	1	1	5
O=c1[nH]c2ccccc2n1C1CCN(C(c2ccccc2)c2nnnn2-c2ccc3c(c2)OCCO3)CC1 (stereo not given)	17	81*	-1	19	17	-7
COc1cc(O)c2c(c1)/C=C/C[C@H](O)[C@H](O)C(=O)CCC[C@H](C)OC2=O	-24	-25	.	-2	12	-25*
CC(C)(O)/C=C/C(=O)[C@](C)(O)C1[C@H](O)C[C@@]2(C)C3CC=C4C(C[C@H](O)[C@@H](O)C4(C)C)[C@]3(C)C(=O)C[C@]12C (stereo not given in full)	65*	.	.	.	.	.
COc1ccc(-n2nnnc2C(C2CC2)N2CCC(n3c(=O)[nH]c4ccccc43)CC2)cc1 (stereo not given)	-4	20	8	10	2	-34
COC(=O)C1=C(c2ccc(F)cc2OCc2ccccc2)C[C@@H]2CC[C@H]1N2C(=O)NCc1ccc(C(F)(F)F)cc1	.	88*	-4	22	7	16
CCCNC(=O)[C@H]1[C@H](CO)[C@H]2Cn3c(cccc3=O)[C@H]2N1CC	.	.	-6	6	7	0
O=c1[nH]c2ccccc2n1C1CCN(C(c2nnnn2-c2ccc3c(c2)OCCO3)C2CC2)CC1 (stereo not given)	14	86*	-1	10	8	-6
CCC(c1nnnn1-c1ccc2c(c1)OCCO2)N1CCC(n2c(=O)[nH]c3ccccc32)CC1 (stereo not given)	12	85*	-6	-19	13	-12
COC(=O)[C@@H]1[C@@H](CO)[C@@H]2Cn3c(cccc3=O)[C@@H]2N1CC1CC1	.	.	6	31	7	2
O=C1NC2C(O)C(O)C(O)C(O)C2c2cc3c(c(O)c21)OCO3 (stereo not given)	.	105*	-1	103*	56*	6
O=C(NC[C@H]1CC[C@@H]2NC[C@@H]2O1)C1CCCC1	2	14	6	.	7	.
O=C(Cc1ccccn1)N1CCCCN2[C@H](C1)[C@@H](c1ccc(C#Cc3ccccc3)cc1)[C@@H]2CO	7	10	1	-8	-7	-59
C=CCN1[C@@H]2CN(C(C)=O)C[C@H]1C2c1ccc(Br)cc1 (stereo not given in full)	.	.	.	.	.	-3
CCC1C(c2cc(OC)c(OC)c(OC)c2)c2cc3c(cc2OC1N1CCCC1)OCO3 (stereo not given)	.	.	3	11	56*	-1
COC(=O)[C@H]1[C@H](CO)[C@H]2Cn3c(ccc(C4=CCCCC4)c3=O)[C@@H]1N2Cc1ccccc1OC	.	3	1	6	-7	-6
COc1cccc(N2C(=O)NC(=O)/C(=C/c3ccc4c5c(cccc35)CC4)C2=O)c1	.	-13	37*	-20	4	13
Cc1cccc(NP(=O)(Oc2ccccc2F)Oc2ccccc2F)c1C	.	33	-8	9	9	-29*
Cc1ccc(OC(=O)N(C)C[C@H]2OCc3ccccc3-c3c(n(C)c4ccccc34)C(=O)N([C@@H](C)CO)C[C@H]2C)cc1	-82	13	5	7	3	0
COC(=O)C[C@]1(C(=O)OC)CN(C#N)N(c2ccc(Cl)cc2)C12c1ccccc1-c1ccccc12	18	109*	-2	78*	.	18
Cc1ccc(-c2cc(-c3ccccc3)cc(-c3ccccc3)[n+]2-c2ccccc2)cc1	-23	95*	.	-2	61*	-56
SMILES	PGC1a acetyl inh	PAX8 reporter	SIRT5 block	LGR2 antag	EWS-Fli inh	Ecoli rRNA inh
CC(=O)O[C@@]12CO[C@@H]1C[C@H](OC1OCC(O)C(O)C1O)[C@@]1(C)C(=O)[C@H](O)C3=C(C)[C@@H](OC(=O)[C@H](O)[C@@H](NC(=O)c4ccccc4)c4ccccc4)C[C@@](O)([C@@H](OC(=O)c4ccccc4)C12)C3(C)C (stereo not given in full)	-13	.	.	13	55*	.
O=c1[nH]c2ccccc2n1C1CCN(C(c2cccs2)c2nnnn2-c2ccc3c(c2)OCCO3)CC1 (stereo not given)	1	96*	-3	23	46	-7
C[C@H]1O[C@@H](OC2CC[C@]3(C=O)[C@H]4CC[C@]5(C)[C@@H](C6=CC(=O)OC6)CC[C@]5(O)[C@@H]4CC[C@]3(O)C2)CC2OC(C)(C)OC21 (stereo not given in full)	.	108*	3	81*	71*	4
O=[N+]([O-])c1ccc(N2CCCCC2)c2ncccc12	-3	-16	3	-25	-7	-43*
CN(C)C(=O)[C@@H]1[C@@H](CO)[C@@H]2Cn3c(cccc3=O)[C@H]1N2CC1CC1	.	.	4	-17	-4	4
CC1CC(C)CC(C)C(O)C(C#N)=CC=CCC(C2CCCC2C(=O)O)OC(=O)CC(O)C(C)C1 (stereo not given)	?	102*	.	75*	47	-49
COC(=O)[C@H]1[C@H](CO)[C@H]2Cn3c(ccc(-c4cccc(OC)c4)c3=O)[C@@H]1N2CC1CC1	.	.	-2	4	1	1
N#CC(C#N)=Cc1ccc(O)c(O)c1	-27	17	3	26	8	.
COC(=O)C1=C(c2cc3ccccc3s2)C[C@@H]2CC[C@H]1N2C(=O)NCc1ccc(C(F)(F)F)cc1	.	66*	0	38	7	12
OC[C@@H]1Nc2ccc(C#Cc3cccnc3)cc2[C@@H]2NCC[C@H]12	.	.	.	.	.	5
CC(=O)OC12COC1CC(O)C1(C)C(=O)C(O)C3=C(C)C(O)CC(O)(C(OC(=O)c4ccccc4)C21)C3(C)C (stereo not given)	4	.	-7	-22	73*	5
CC(=O)O[C@@H]1CC[C@]2(C)C3CC[C@@]4(C)C(C[C@@H](O)[C@@H]4O)C3[C@@H](OC(C)=O)C[C@H]2C1 (stereo not given in full)	5	.	1	9	2	4

Screening data deposited in PubChem by Broad Institute.
